Screening data as filed in PubChem.
Most compounds without a hit are left out; they make up all but 3.3% or so of the library.
FGF22 binding-1 – binders of recombinant human FGF22 by thermal shift; Q9HCT0; activity (Tm shift, normalised), % at 9.99 µM; SYPRO orange fluorescence; percent of sucrose octasulfate shift, DMSO zero; hit rate 1.5% among 340,000;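 active = mean Tm shift, scaled 0 neutral to 100 positive control, at about 1.3% or above, every replicate too, limit read from the data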
Target sequence (Q9HCT0 whole entry, looked up): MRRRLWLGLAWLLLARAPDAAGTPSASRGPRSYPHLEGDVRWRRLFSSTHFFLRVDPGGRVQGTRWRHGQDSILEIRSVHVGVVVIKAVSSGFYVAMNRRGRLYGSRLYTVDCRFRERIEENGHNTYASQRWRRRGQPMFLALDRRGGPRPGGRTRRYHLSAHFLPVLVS
GSIS activator – primary screen for activators of insulin secretion dependent on glucose, INS-1E cells, GLuc reporter luminescence | INS-1E GLuc reporter insulin secretion, 2-3 h | hit rate 0.61% among 370,000 | AID 743287 | activation, % at 16.6 µM;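 active = lowest replicate activation of at least 40%, so every replicate reaches that level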;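 note: 0% = median of neutral control wells and 100% = median of IBMX positive control wells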
CASP6 VEID inh – inhibitors of human caspase-6; inhibition, % at 12.5 µM; purified caspase-6, Z-VEID-R110 cleavage fluorescence; P55212; hit rate 0.53% among 350,000;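 active = mean inhibition across replicates at least about 35%, with every replicate also reaching that limit, limit read from the data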;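 note: 0% = median of neutral control wells and 100% = no fluorescence left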
SIRT5 block – inhibitors of human sirtuin-5 desuccinylase | Q9NXA8 | Purified SirT5, succinyl-peptide AMC, trypsin-coupled fluorescence | inhibition, % at 15 µM | hit rate 1.1% among 330,000; in the data active = inhibition above about 15%
Target sequence (Q9NXA8 whole entry, looked up): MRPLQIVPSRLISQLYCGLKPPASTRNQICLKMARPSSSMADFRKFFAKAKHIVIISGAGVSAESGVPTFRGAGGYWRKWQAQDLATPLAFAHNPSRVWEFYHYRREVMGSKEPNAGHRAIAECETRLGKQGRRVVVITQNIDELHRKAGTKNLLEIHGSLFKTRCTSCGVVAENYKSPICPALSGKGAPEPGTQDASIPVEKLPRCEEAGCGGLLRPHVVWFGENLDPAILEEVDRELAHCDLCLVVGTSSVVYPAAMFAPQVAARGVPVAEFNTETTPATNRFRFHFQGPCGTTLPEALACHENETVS
ERAP1 HTS inh – blocks human ERAP1 aminopeptidase activity | AID 652197 | hit rate 0.15% among 340,000 | inhibition, % at 10.7 µM | recombinant ERAP1, Leu-AMC fluorescence, 60 min;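 active = mean replicate inhibition of at least 30%, or all replicates individually reaching that 30% level; inactive = mean below 30% and not every replicate reaching it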;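 note: 0% = neutral control wells and 100% = L-leucinethiol positive control wells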
FGF22 binding-2 – binders of human FGF22 by thermal shift; hit rate 2% among 1,000; shares compounds with FGF22 binding-1; AID 720646; recombinant FGF22 thermal shift, SYPRO orange fluorescence; thermal shift activity, °C (ΔTm) at 38 µM;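 active = fitted rise in melting shift crosses a set limit at or below the top valid dose tested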
TSA no protein – compound-only SYPRO artifact for FGF22 binders; shares compounds with FGF22 binding-1; compound-only SYPRO orange thermal shift counter-screen, no protein; AC50, µM (top dose mostly 38 µM); hit rate 2% among 1,000; AID 743019;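 active = rising signal whose fitted curve reaches the 0.54 level within the top valid dose, showing a melting point, actives reach about 13 µM in these data; inactive = the rest, including activity in the opposite direction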; note: value is where the raw curve crosses a fixed level and not half-maximal
* marks the source's active call; other numbers are inactive results; i = inactive; · = no result shown; [ ] = remark or other dose.

SMILES	FGF22 binding-1	GSIS activator	CASP6 VEID inh	SIRT5 block	ERAP1 HTS inh	FGF22 binding-2	TSA no protein
CO[C@H]1CN(C)C(=O)c2cc(NC(=O)C3CC3)ccc2OC[C@@H](C)N(C(=O)c2ccncc2)C[C@H]1C	-0.1	6.5	1.3	-12.7	4.2	·	·
O=C(C[C@@H]1C[C@@H]2c3cc(NC(=O)Nc4ccccc4)ccc3O[C@@H]2[C@H](CO)O1)NCC(F)(F)F	·	1.1	2.7	-4.8	0.1	·	·
Cc1ccc(S(=O)(=O)N[C@H]2C=C[C@@H](CC(=O)N3CCc4ccccc4C3)O[C@@H]2CO)cc1	1.3*	23.0	4.5	1.4	-1.3	-0.004	i
O=C(C[C@@H]1C[C@@H]2c3cc(NC(=O)NC4CCCC4)ccc3O[C@@H]2[C@@H](CO)O1)NCCN1CCCCC1	-0.5	13.1	-4.4	-2.1	-1.4	·	·
CCCNC(=O)N1CC2(CN(Cc3cccc(OC)c3)C2)c2c([nH]c3cc(OC)ccc23)[C@H]1CO	-0.2	9.6	0.5	-0.6	1.0	·	·
CN1CCN(c2ccc(NC(=O)c3ccc(Br)o3)cc2)CC1	-0.2	2.2	-17.7	1.9	-2.2	·	·
COc1ccc(-c2cnc3c(c2)C(=O)N([C@@H](C)CO)C[C@@H](C)[C@@H](CN(C)C)O3)cc1	-0.1	3.8	-1.3	0.7	-1.4	·	·
CS(=O)(=O)Nc1ccc2c(c1)[C@@H]1C[C@H](CC(=O)NCCc3ccccc3)O[C@@H](CO)[C@@H]1O2	1.4*	-5.1	1.0	-1.2	2.2	-0.079	i
CC(=O)Nc1cc(-c2ccccc2Cl)cn2c(-c3ccc(S(C)(=O)=O)cc3)cnc12	1.7*	-0.7	3.5	-4.7	-3.3	-0.006	i
O=C(N/N=C/c1c[nH]c2ccc(Br)cc12)c1ccc2c(c1)OCO2	2.5*	-12.4	8.3	1.4	19.6	0.077	i
N#Cc1ccccc1NC(=O)CN1CCN(Cc2ccccc2)CC1	-0.1	7.8	1.2	-2.5	0.5	·	·
C[C@H]1CN([C@@H](C)CO)C(=O)c2cc(NS(=O)(=O)c3ccccc3)ccc2O[C@@H]1CN(C)Cc1ccc(C(=O)O)cc1	1.3*	1.8	0.0	-5.3	0.2	0.095	i
COCCN(C(=O)/C=C/c1cccc([N+](=O)[O-])c1)c1c(N)n(Cc2ccccc2)c(=O)[nH]c1=O	0.3	-5.9	1.0	2.8	-0.2	·	·
O=C(Nc1ccccc1)O/N=C/c1ccc(F)cc1	1.4*	3.2	0.3	5.3	1.2	-0.08	i
CN(C)CC(=O)Nc1ccc2c(c1)[C@@H]1C[C@H](CC(=O)N(C)C)O[C@@H](CO)[C@@H]1O2	2.3*	6.0	-0.9	-4.7	-1.2	0.116	i
Cc1noc(C)c1NC(=O)Nc1ccc2c(c1)CC(=O)N([C@@H](C)CO)C[C@H](C)[C@@H](CN(C)Cc1ccc3c(c1)OCO3)O2	1.5*	18.3	-1.2	-0.5	-0.8	0.127	i
CCOc1ccc(N(C)S(=O)(=O)c2ccc3[nH]cc(C(=O)NCCCOC)c(=O)c3c2)cc1	-0.6	4.9	1.0	-5.6	3.6	·	·
CC(C)NC(=O)Nc1cccc2c1O[C@@H](CN(C)Cc1ccc(C(=O)Nc3ccccc3N)cc1)[C@@H](C)CN([C@H](C)CO)C2=O	1.5*	11.0	-0.4	·	0.7	0.165	i
NNC(=O)CN1C(=O)C2(OCCO2)c2ccccc21	29.6*	-4.0	0.3	·	-1.5	0.05	i
CC(=O)N(C)C[C@H]1Oc2cc(-c3cncnc3)ccc2S(=O)(=O)N([C@H](C)CO)C[C@H]1C	0.0	11.7	-0.2	-7.7	-0.8	·	·
C/C(CC(=O)Nc1ccc2c(c1)OCCO2)=N\NC(=O)COc1ccc(C)cc1Br	2.9*	24.3	1.7	-3.6	-0.7	0.005	i
O=C(C[C@H]1C[C@H]2c3cc(NC(=O)NC4CCCC4)ccc3O[C@H]2[C@@H](CO)O1)NCCN1CCCCC1	19.1*	5.2	-2.2	-2.6	-3.1	-0.01[42 µM]	i
CC(C)NC(=O)Nc1ccc2c(c1)CC(=O)N(C)C[C@@H](C)[C@H](CN(C)C(=O)OC(C)(C)C)O2	·	3.7	·	·	·	·	·
C[C@H](CO)N1C[C@H](C)[C@@H](CN(C)CC2CC2)Oc2ccc(NS(=O)(=O)c3cccs3)cc2C1=O	5.2*	10.0	-3.5	-5.8	-0.7	0.096[42 µM]	i
Cc1ccc(-c2ccc3c(c2)O[C@H](CN(C)Cc2ccccn2)[C@@H](C)CN([C@@H](C)CO)S3(=O)=O)cc1	-0.6	-19.9	0.8	13.7	-3.2	·	·
SMILES	FGF22 binding-1	GSIS activator	CASP6 VEID inh	SIRT5 block	ERAP1 HTS inh	FGF22 binding-2	TSA no protein
O=[N+]([O-])c1cc(CS(=O)(=O)Oc2ccc(Cl)cc2)c(O)c([N+](=O)[O-])c1	1.4*	1.4	1.4	6.5	6.1	0.108	i
O=C(Nc1ccccc1Cl)c1ccc(COc2ccc3c(c2)CCC3)cc1	·	-5.9	·	·	·	·	·
COc1ccc(S(=O)(=O)N[C@H]2CC[C@@H](CCNC(=O)Cc3ccccn3)O[C@@H]2CO)cc1	0.1	-1.1	0.1	-1.9	-1.8	·	·
C[C@H]1CN([C@@H](C)CO)C(=O)c2cc(NS(=O)(=O)c3ccccc3)ccc2O[C@@H]1CN(C)C	1.4*	·	-4.2	3.4	0.5	0.038	i
O=C(C1CC1)N1CC2(C1)[C@H](c1ccccc1)[C@@H](CO)N2Cc1ccc(Cl)cc1	2.9*	-21.6	0.1	-4.2	0.0	0.161[42 µM]	i
Cc1ccccc1-c1ccccc1[C@@H]1[C@@H](C#N)N(C(=O)c2ccccc2)[C@H]1CO	1.3*	1.7	-0.1	-4.8	1.0	-0.035	i
CCOc1ccccc1NC(=O)c1c(NC(=O)CCC(=O)O)sc2c1CCCCC2	0.2	-12.0	7.4	2.2	3.9	·	·
COc1cccc(C#Cc2ccc([C@H]3[C@H]4CN(S(=O)(=O)c5ccccc5C)CC(=O)N4[C@H]3CO)cc2)c1	1.4*	5.1	-3.3	·	2.2	-0.078	i
CCNC(=O)C1(C)CCCN(C(=O)C2(c3ccc(Cl)cc3)CCCC2)C1 (centres undefined)	1.6*	5.7	-0.7	·	0.9	0.037	i
C[C@@H]1CN([C@H](C)CO)C(=O)CCCn2cc(nn2)CO[C@@H]1CN(C)C(=O)Nc1ccc(C(C)(C)C)cc1	·	4.3	·	·	·	·	·
CCN(CC(=O)Nc1ccccc1C(F)(F)F)C(=O)CCc1ccccc1	0.1	-5.4	2.1	·	-3.1	·	·
